Measurements as given in PubChem BioAssay AID504336 (NMMLSC, 2011).
Active and inactive are the calls of the source.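 How the source made its calls: active means compounds whose GFP signal falls below 65% of the DMSO control level; inconclusive means fewer than 70 yeast cells counted in the well; inactive means the rest.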

Assay: TOR branch reporter RPL19A-GFP response – cell-based, S. cerevisiae, third cherry pick, flow cytometry, confirmation (AID 504336);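 further: median GFP fluorescence of all gated yeast cells by flow cytometry; ratio of well median fluorescence to plate mean of DMSO wells with DMSO = 100%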
Conditions: S. cerevisiae RPL19A-GFP strain, 3 h, at 10 µM, hits give low values

GFP response relative to DMSO, inactive:
Nc1cccc2c1C(=O)c1ccc(Cl)cc1C2=O 102%
Cc1ccc(NC(=O)O/N=C2\CCCCC2c2ccc([N+](=O)[O-])cc2[N+](=O)[O-])cc1 (centres undefined) 102%
CSc1nc(Nc2ccc(Cl)cc2)c(C#N)c(=O)[nH]1 98.3%
Cc1ccc2c(C)ccc(O)c2n1 103%
O=C(O)CCS(=O)(=O)c1nc(-c2cccs2)cc(C(F)(F)F)n1 97%
Cc1ccc2c(Cl)cc(Cl)c(O)c2n1 82.6%
COc1ccc(NC(=O)O/N=C2/CCCc3ccc(OC)cc32)cc1 104%
C=CCNc1nc(N)c([N+](=O)[O-])c(Nc2cccc(Cl)c2)n1 104%
O=C(Nc1ccccc1)O/N=C1\CCCCC1c1ccc([N+](=O)[O-])cc1[N+](=O)[O-] (centres undefined) 96.5%
Oc1ccc(F)c2cccnc12 101%
COC1=C/C(=C/c2c(N)n3cc(C)sc3nc2=O)C=CC1=O 103%
CC1=CN2C(=N)/C(=C/c3ccc([N+](=O)[O-])o3)C(=O)N=C2S1 240%
COc1ccc(NC(=O)ON=C2c3ccccc3-c3ccccc32)cc1 107%
C[n+]1cccc2c(Br)ccc([O-])c21 101%
Cc1ccc2c(Cl)cc(Cl)c(OCC(=O)O)c2n1 104%
Nn1cnc2c(c1=O)C1(CCCCC1)Cc1ccccc1-2 101%
COc1ccccc1Nc1nc(NCCC(C)C)nc(N)c1[N+](=O)[O-] 97.8%
C/C(=C\C(=O)c1ccccc1)Nc1cccc(O)c1 98%
CC(=O)C(Cl)C(=O)Nc1ccccc1 (centres undefined) 98.8%
O=C(Nc1ccccc1Cl)ON=C1c2ccccc2-c2ccccc21 102%
Nc1c(O)ccc2c1C(=O)c1ccccc1C2=O 102%
O=C(Nc1cccc(Cl)c1)ON=C1c2ccccc2-c2ccccc21 102%
CN(C)CCCNc1cc(O)c2ncccc2c1 103%
COc1cccc2c(=O)c(C(=O)O)c[nH]c12 98.3%
Cc1cccc(C)c1Nc1ncnc(N)c1[N+](=O)[O-] 98.5%
Cn1c(NCCCO)nc2c(c1=O)C1(CCCCC1)Cc1ccccc1-2 102%
COc1cc(=O)n(C)c2c(O)cccc12 101%
CCCCC(=O)NCCc1cc2c(OC)ccc(OC)c2[nH]c1=O 97.5%
COc1cccc2c(O)cc(=O)n(C)c12 99.6%
COc1ccc(Nc2nc(NN)nc(C)c2[N+](=O)[O-])cc1 99.3%
CC1=CN2C(=N)/C(=C/c3ccco3)C(=O)N=C2S1 106%
O=C(Nc1nc(-c2ccccn2)cs1)c1ccccc1-n1cnnn1 98.8%
CC(=O)Nn1cnc2c(c1=O)C1(CCCCC1)Cc1ccccc1-2 99.1%
CNc1nc(N)c([N+](=O)[O-])c(Nc2ccccc2OC)n1 103%
Cc1cccc(Nc2cc(=O)[nH]c(=O)[nH]2)c1C 98.5%
CSc1nc(S(C)(=O)=O)nc2[nH]c(=O)[nH]c12 100%
Cn1c(=O)c2c(n3cnnc13)-c1ccccc1CC21CCCC1 102%
COc1ccc(OC)c2c(=O)cc(C(=O)O)[nH]c12 92.3%
Cc1nc(Nc2ccc(Br)cc2Br)c([N+](=O)[O-])c(=O)[nH]1 100%
